From PubChem BioAssay (NCATS)
Values joined by “and” are separate entries in the source; they are usually repeats but may differ in a detail not shown here. Equal values may be shown once. Records with an inconclusive call do not appear. Active and inactive are the calls of the source. Calls follow the shape of the dose curve; as a rule, active = well fitted inhibition curve with a large enough effect; inconclusive = small, poorly fitted or top-dose-only effect; inactive = flat fitted curve, though single readings scatter.
% is scaled to controls: 0 for no effect and ±100 for the full control effect; potency is read from the fitted curve at half-maximal effect.

What follows are molecules tested on CRL-7250 (assay: Cytotoxic Profiling of Annotated Libraries Using Quantitative High-Throughput Screening (AID 1296008; also: nearly all actives have a fitted effect of over 60% in size)). Details: Five cell lines viability, CellTiter-Glo ATP luminescence, 48-72 h; max response: active compounds read low.
Outline: (§1)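 Cells exposed to compounds for 48 or 72 hr at 37 degrees Celsius. Viability read as ATP-coupled luminescence with CellTiter-Glo after 10 min at room temperature.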
For `Cc1cc(C(=O)NOCCO)c(Nc2ccc(I)cc2F)n(C)c1=O`, the Potency was 0.743 µM (active). `CCC[C@H]1C[C@H](C(=O)N[C@@H]([C@@H]2O[C@@H](SC)[C@@H](O)[C@@H](O)[C@@H]2O)[C@H](C)Cl)N(C)C1` was tested, and the max response was -6.31% (inactive). With `O=C(O)c1ccc(Nc2ncc3c(n2)-c2ccc(Cl)cc2C(c2c(F)cccc2F)=NC3)cc1` the max response was 0.615% (inactive) and the outcome was “inactive”. In the case of `FC(F)c1nc2ccccc2n1-c1nc(N2CCOCC2)nc(N2CCOCC2)n1`, the Potency is reported as 590 nM (active) and 1.16 µM (active). In the case of `C[C@@H](Oc1ccc2[nH]nc(C=Cc3cnn(CCO)c3)c2c1)c1c(Cl)cncc1Cl`, the Potency is reported as 11.8 µM (active). With `Cc1onc(-c2ccccc2)c1C(=O)N[C@@H]1C(=O)N2[C@@H](C(=O)O)C(C)(C)S[C@@H]12` the max response was -3.26% (inactive). With `CCc1nc(-c2cccc(C)c2)c(-c2ccnc(NC(=O)c3ccccc3)c2)s1` the outcome was “inactive”. `CCOC(=O)N1CCN([N+]([O-])=NOc2ccc([N+](=O)[O-])cc2C#N)CC1` was tested, and the Potency was 5.26 µM (active).

Each molecule was assayed on HEK293 in the same assay as above. Details: Five cell lines viability, CellTiter-Glo ATP luminescence, 48-72 h; max response: active compounds read low.
Outline: as §1
With `CCOC(=O)C1=C(C)NC(=S)NC1c1cccc(O)c1` (stereo unspecified) the Potency was 0.0132 µM (active). In the case of `CNC(=O)c1ccc(Nc2cc(Nc3ccccc3S(=O)(=O)C(C)C)c3cc[nH]c3n2)nc1`, the Potency is reported as 2.09 µM (active). With `Cc1cnc(NC(=O)Nc2cc(Br)c(C)cc2OC[C@@H]2CNCCO2)cn1` the Potency was 1.32 µM (active). In the case of `C=C1C(=O)O[C@H]2[C@@H]1CCC(C)=CCC[C@@]1(C)O[C@@H]21`, the Potency is reported as 4.18 µM (active). `COc1cc2c(cc1OC)[C@@H]1C(=O)c3ccc4c(c3O[C@@H]1CO2)C=CC(C)(C)O4` was tested, and the Potency was 0.0526 µM (active). For `c1cc(CN2CCCNCCNCCCNCC2)ccc1CN1CCCNCCNCCCNCC1`, the outcome was “inactive”. With `N#CNC(=NCCCCCCOc1ccc(Cl)cc1)Nc1ccncc1` the max response was -111% (inactive). For `COc1cc2c(Nc3ccc(Cl)c(Cl)c3F)ncnc2cc1OCC1C[C@@H]2CN(C)C[C@H]2C1`, the Potency was 4.69 µM (active). For `N#Cc1ccc(COC[C@H]2O[C@@H](n3c(NCc4ccc(Cl)c(Cl)c4)nc4c(N)ncnc43)[C@@H](O)[C@@H]2O)cc1`, the Potency was 16.6 µM (active). `COc1ccc(Nc2nccc(NCCO)n2)cc1` was tested, and the max response was -0.619% (inactive). With `CCOC(=O)[C@@H](N)Cc1ccc(-c2cc(O[C@H](c3ccc(Cl)cc3-n3ccc(C)n3)C(F)(F)F)nc(N)n2)cc1` the max response was -5.12% (inactive). For `C[C@@H]1[C@H](C)CC[C@]2(C(=O)O)CC[C@]3(C)C(=CC[C@@H]4[C@@]5(C)C[C@@H](O)[C@H](O)[C@@](C)(CO)[C@H]5CC[C@]43C)[C@@H]12`, the max response was -10.4% (inactive). For `CC(C)(N)c1ccc(-c2nc3ccccc3nc2-c2ccccc2)cc1`, the Potency was 0.059 µM (active). In the case of `C=CC1=C(C(=O)O)N2C(=O)[C@@H](NC(=O)C(=NO)c3csc(N)n3)[C@H]2SC1`, the max response is reported as 0.682% (inactive). For `COc1cc(C(C)C)c(Oc2cnc(NC(CO)CO)nc2N)cc1I`, the max response was -7.36% (inactive). `CC(=O)[C@]1(O)Cc2c(O)c3c(c(O)c2[C@@H](O[C@H]2C[C@H](N)[C@@H](O)[C@H](C)O2)C1)C(=O)c1ccccc1C3=O` was tested, and the Potency was 0.132 µM (active). `CCOC(=O)N1CCN([N+]([O-])=NOc2ccc([N+](=O)[O-])cc2[N+](=O)[O-])CC1` was tested, and the Potency was 3.72 µM (active). For `O=C1c2c(O)cccc2[C@@H]([C@@H]2O[C@H](CO)[C@@H](O)[C@H](O)[C@H]2O)c2cc(CO)cc(O)c21`, the outcome was “inactive”. With `COc1cccc2c1C(=O)c1c(O)c3c(c(O)c1C2=O)C[C@@](O)(C(=O)CO)C[C@@H]3O[C@H]1C[C@H](N)[C@@H](O)[C@H](C)O1` the Potency was 0.132 µM (active). For `Nc1ncn([C@@H]2O[C@H](CO)[C@@H](O)[C@@H]2O)c(=O)n1`, the Potency was 4.18 µM (active). For `Cc1cnc(Nc2ccc(CN3CCOCC3)cc2)nc1Nc1cccc(S(=O)(=O)NC(C)(C)C)c1`, the Potency was 3.66 µM (active). `CC(=O)OC[C@@H]1O[C@@H](n2ccc(=O)[nH]c2=O)[C@H](OC(C)=O)[C@H]1OC(C)=O` was tested, and the max response was -0.274% (inactive). With `NC(=O)c1ncn([C@@H]2O[C@H](CO)[C@@H](O)[C@@H]2O)c1O` the max response was 1.7% (inactive). `O=C(C=Cc1ccc(CN(CCO)CCc2c[nH]c3ccccc23)cc1)NO` was tested, and the Potency was 0.372 µM (active). In the case of `COc1ccnc2[nH]cc(C(=O)C(=O)N3CCN(C(=O)c4ccccc4)C[C@@H]3C)c12`, the max response is reported as -2.26% (inactive). In the case of `CS[C@H]1SC[C@@H]2C(=O)N(C)[C@H](C(C)C)C(=O)OC[C@H](NC(=O)c3cnc4ccccc4n3)C(=O)N[C@H](C)C(=O)N(C)[C@@H]1C(=O)N(C)[C@H](C(C)C)C(=O)OC[C@H](NC(=O)c1cnc3ccccc3n1)C(=O)N[C@H](C)C(=O)N2C`, the Potency is reported as 0.0053 µM (active). With `C#C[C@]1(O)CC[C@@H]2[C@@H]3CCC4=CC(=O)CC[C@@H]4[C@H]3CC[C@@]21CC` the max response was -8.15% (inactive). In the case of `O=C(CN1C(=O)C2(CCCC2)NC[C@H]1c1cc(F)cc(F)c1)Nc1ccc2c(c1)C[C@@]1(C2)C(=O)Nc2ncccc21`, the outcome is reported as “inactive”. With `CCCCOc1ccc(C(=O)Nc2ccc(F)cc2F)cc1` the max response was 2.49% (inactive). With `Nc1ccc(C(=O)Nc2cccc(-c3nc(N4CCOCC4)c4oc5ncccc5c4n3)c2)cn1` the Potency was 3.26 µM (active). With `Cc1cc(C(=O)NOCCO)c(Nc2ccc(I)cc2F)n(C)c1=O` the max response was -3.43% (inactive). In the case of `CCC[C@H]1C[C@H](C(=O)N[C@@H]([C@@H]2O[C@@H](SC)[C@@H](O)[C@@H](O)[C@@H]2O)[C@H](C)Cl)N(C)C1`, the max response is reported as -2.02% (inactive). In the case of `FC(F)c1nc2ccccc2n1-c1nc(N2CCOCC2)nc(N2CCOCC2)n1`, the Potency is reported as 1.46 µM (active). `C[C@@H](Oc1ccc2[nH]nc(C=Cc3cnn(CCO)c3)c2c1)c1c(Cl)cncc1Cl` was tested, and the Potency was 13.2 µM (active). `Cc1onc(-c2ccccc2)c1C(=O)N[C@@H]1C(=O)N2[C@@H](C(=O)O)C(C)(C)S[C@@H]12` was tested, and the max response was -0.866% (inactive). `CCc1nc(-c2cccc(C)c2)c(-c2ccnc(NC(=O)c3ccccc3)c2)s1` was tested, and the Potency was 14.8 µM (active). For `CCOC(=O)N1CCN([N+]([O-])=NOc2ccc([N+](=O)[O-])cc2C#N)CC1`, the Potency was 3.32 µM (active).
